Bioassay records (PubChem)
This is a sample that favours compounds with a hit; in the whole collection about 32% have one here.
CYP2C9 inh: human CYP2C9 inhibition. P11712. CYP2C9 Supersomes, luciferin-H conversion, luminescence. inhibition, % at 5 µM. 96,000 tested, 20% active;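 active means blocking of liver enzyme CYP2C9 beyond about 50% at 5 µM, limit read from the data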
CYP2C9 act: CYP2C9 (human) activation; P11712; recombinant CYP2C9, luciferin-H conversion, luminescence; hits give high values; factor 1 = untreated enzyme, 0 = blocked; activation factor at 5 µM; 96,000 tested, 1.4% active;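 active means activation factor of 2 or more for CYP2C9 at a 5 µM dose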
PostGolgi yeast: growth inhibition of a yeast mutant, post-Golgi transport screen; post-Golgi transport phenotypic cell assay; inhibition, % at 10 µM; 98,000 tested, 0.9% active; AID 739;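 further: yeast cells grown in 1536-well plates; yeast grown about 18 h at 30C before absorbance read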
PostGolgi ctrl: yeast control strain growth, post-Golgi counter-screen | 98,000 tested, 5% active | inhibition, % at 10 µM | AID 738 | efflux-deficient yeast background strain, growth absorbance A615, 16 h
CYP2C19 act: activators of human cytochrome P450 2C19; AID 1025; activation factor at 5 µM; 96,000 tested, under 10 active; recombinant CYP2C19, luciferin-H EGE luminescence; hits give high values; 0 = fully inhibited enzyme, 1 = untreated enzyme;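 active means activation factor of at least 2 at 5 µM in the primary screen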
Target sequence (P33261 whole entry, looked up): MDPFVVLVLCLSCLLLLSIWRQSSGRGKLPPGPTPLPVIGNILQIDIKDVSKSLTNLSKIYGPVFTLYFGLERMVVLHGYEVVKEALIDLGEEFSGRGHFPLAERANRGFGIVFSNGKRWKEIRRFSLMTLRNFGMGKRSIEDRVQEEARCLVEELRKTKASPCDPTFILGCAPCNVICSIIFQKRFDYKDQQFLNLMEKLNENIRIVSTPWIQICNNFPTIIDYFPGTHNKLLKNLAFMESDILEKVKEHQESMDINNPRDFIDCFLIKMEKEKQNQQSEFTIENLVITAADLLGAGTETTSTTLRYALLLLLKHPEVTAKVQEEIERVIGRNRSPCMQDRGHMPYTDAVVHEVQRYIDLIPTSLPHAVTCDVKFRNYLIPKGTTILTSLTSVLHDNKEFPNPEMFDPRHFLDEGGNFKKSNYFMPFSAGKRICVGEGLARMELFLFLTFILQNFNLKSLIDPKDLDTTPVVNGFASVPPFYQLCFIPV
CYP2C19 inhib: inhibitors of human CYP2C19. P33261. CYP2C19 Supersomes, luciferin-H EGE luminescence, 30 min. inhibition, % at 5 µM. 96,000 tested, 21% active. AID 778;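 active means CYP2C19 inhibition above a set limit at 5 µM in the primary screen, cut at about 50% in these data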
Hits are given with their value; . = inactive; / = no result shown. Unless noted, no stated cut-off is given here; in the data, active means inhibition above about 30%; inactive means the rest.

SMILES	CYP2C9 inh	CYP2C9 act	PostGolgi yeast	PostGolgi ctrl	CYP2C19 act	CYP2C19 inhib
CCN(CC)c1ccc(Nc2nc(N3CCOCC3)c3ccccc3n2)cc1	55.3	.	.	.	.	54.5
CCOc1ccccc1OCC(=O)NN1Cc2ccccc2C1=N	.	.	.	.	.	.
Nc1ccc(-c2nc3c(Cl)c(N)ccc3[nH]2)cc1	.	.	.	33.1	.	.
Cc1ccccc1Cn1c2ccccc2c2cnn(CC(=O)N3CCN(c4ccccc4)CC3)c(=O)c21	.	.	.	42	.	62
Cc1ccc(C)c(OCCCCn2ccnc2)c1	93	.	.	.	.	98
Cn1nc(-c2ccccc2)c(C(O)c2ccc(Cl)cc2)c1Cl (configuration not stated)	88	.	.	.	.	95
Cc1nc(CS(=O)(=O)c2ccc(Cl)cc2)cc(Sc2ccc(Cl)cc2)n1	88	.	.	.	.	.
O=C(Nc1sccc1C(=O)N1CCOCC1)c1cccnc1	.	.	.	.	.	.
CCN(CC)CCNc1nc(-c2ccco2)c2c(c1C#N)CC(C)(C)OC2	.	.	.	.	.	.
CSC1=NC2C(N1)N(C)C(=O)N2C (configuration not stated)	.	.	.	.	.	.
COC(=O)CSc1nc2c(c(=O)n(C)c(=O)n2C)n1CCCc1ccccc1	85	.	.	.	.	67
CSc1nnc2c3c4c(sc3c(=O)n(-c3ccccc3)n12)CC(C)(C)OC4	.	.	.	.	.	.
COc1ccc(-c2nc(SC)n(C)c(=O)c2C#N)cc1OC	95.0	.	.	.	.	.
CCN(CC)c1ccc(C(=O)n2cnc3ccccc32)cc1	75	.	.	.	.	85
CCOC(=O)c1cc(CC)sc1NC(=O)Cc1ccccc1	.	.	.	.	.	.
COc1ccc(C(=O)c2ccc(N3CCN(C(=O)c4ccc(F)cc4)CC3)c(F)c2)cc1Br	.	.	.	.	.	66
O=C(CCCSc1nc(-c2ccco2)cc(C(F)(F)F)n1)NCc1cccs1	80	.	.	.	.	.
Cc1ccccc1NC(=O)CN1C(=O)COc2ccc(Cl)cc21	55	.	.	.	.	97
COc1ccc(Br)c(/C=N/NC(=O)COc2ccc(-c3ccccc3)cc2)c1	.	.	.	.	.	.
COc1ccc(NC(=O)c2ccc(S(=O)(=O)N3CCOCC3)cc2)c(OC)c1	.	2.6	.	.	.	.
CCOC(=O)c1ccc(Cn2cnc3ccccc3c2=O)cc1	54.7	.	.	.	.	61.5
Cn1cccc1Cc1nnc(SCC(=O)Nc2ccc3c(c2)OCCO3)n1CCc1ccccc1	.	.	.	.	.	.
O=C(CCCC(=O)OCC(F)(F)C(F)F)Nc1nccs1	60	.	.	.	.	51
CCn1c(SCCC(=O)O)nnc1-c1cccnc1	.	.	.	.	.	.
Cc1nc2sc(C(c3ccco3)N3CC(C)OC(C)C3)c(O)n2n1 (configuration not stated)	.	.	.	.	.	.
SMILES	CYP2C9 inh	CYP2C9 act	PostGolgi yeast	PostGolgi ctrl	CYP2C19 act	CYP2C19 inhib
COc1cccc(NC(=O)CSc2nc(C)cs2)c1	.	.	.	.	.	82
O=C(NCc1ccco1)c1nn2c(C(F)(F)F)cc(-c3cccs3)nc2c1Br	73	.	.	.	.	.
O=C1NCCCc2nonc21	.	.	.	.	.	.
O=C1CC(c2ccco2)Cc2nc(N3CCN(Cc4ccc5c(c4)OCO5)CC3)ncc21 (configuration not stated)	.	.	.	.	.	.
CCOC(=O)Nc1nc(-c2ccccc2)c(C(=O)c2ccccc2)s1	.	.	.	.	.	.
CC(Nc1cc(=O)n(C)c(=O)[nH]1)c1ccccc1 (configuration not stated)	.	.	.	.	.	.
CC(=O)c1cccc(NC(=O)C2C3C=CC(C4CC34)C2C(=O)O)c1 (configuration not stated)	.	.	.	.	.	.
Cc1cc(-n2nc(C)cc2C)nc(NS(=O)(=O)c2ccccc2Cl)n1	52	.	.	.	.	.
O=C(CN1C(=O)C2C3C=CC(C3)C2C1=O)NCc1ccccc1 (configuration not stated)	.	.	.	.	.	.
CCOc1ccccc1NC(=O)Cn1cnc2c(nnn2-c2cccc(OC)c2)c1=O	/	/	.	.	/	/
O=C1CCC(C(=O)NC2(C(=O)NC3CCCCC3)CCCCC2)N1 (configuration not stated)	.	.	.	.	.	.
